PP1 inh = counter-screen for PP5 inhibitors: inhibitors of human PP1-alpha; inhibition, % at 6.7 µM; AID 2235; P62136; 0.9% of 320,000 active; purified PP1alpha, OMFP fluorescence;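 active means inhibition above the mean inhibition of all tested compounds plus 3 SD, computed separately for each screening campaign, cut at about 15% in these data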
Target sequence (P62136 whole entry, looked up): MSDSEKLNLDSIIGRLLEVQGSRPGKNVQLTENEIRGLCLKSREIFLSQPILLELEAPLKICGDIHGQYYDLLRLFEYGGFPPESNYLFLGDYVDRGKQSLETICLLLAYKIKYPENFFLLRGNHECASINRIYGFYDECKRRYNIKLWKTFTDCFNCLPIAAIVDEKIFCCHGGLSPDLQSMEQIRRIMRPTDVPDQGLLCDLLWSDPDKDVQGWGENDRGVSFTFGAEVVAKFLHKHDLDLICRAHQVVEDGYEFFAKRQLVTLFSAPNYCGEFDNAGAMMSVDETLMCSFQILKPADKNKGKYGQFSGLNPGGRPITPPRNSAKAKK
CSC inhib = blocks cancer stem cells; cancer stem cell-like cells viability, luminescence; inhibition, % at 7.5 µM; 1.1% of 300,000 active; AID 2717; in the data active means inhibition above about 75%; tested in HMLE shEcad cells
ALR inh = blocks human ALR sulfhydryl oxidase activity | inhibition, % (no concentration beside the values) | purified ALR, DTT oxidation, H2O2 HRP-luminol luminescence | P55789 | 3.8% of 290,000 active;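 active means mean replicate inhibition above about 79%, with every replicate also reaching it, limit read from the data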
Target sequence (P55789 whole entry, looked up): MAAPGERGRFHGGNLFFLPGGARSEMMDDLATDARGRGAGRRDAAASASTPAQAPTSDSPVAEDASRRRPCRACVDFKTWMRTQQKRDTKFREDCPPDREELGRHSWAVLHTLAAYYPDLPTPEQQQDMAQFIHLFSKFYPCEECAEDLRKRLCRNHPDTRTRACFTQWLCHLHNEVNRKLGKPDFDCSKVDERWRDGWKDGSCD
Calb FLC = C. albicans growth modulation with fluconazole; 0.57% of 300,000 active; AID 1979; C. albicans CaCi-2 (fluconazole-resistant clinical isolate) + fluconazole, Alamar Blue growth, 48 h; growth inhibition, % (no concentration beside the values);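 active means growth inhibition above about 58% in most replicates, limit read from the data, passing the limit was not always enough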;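 further: all wells also contain fluconazole at 8 µg/ml as a sub-toxic cotreatment; 0% = median of DMSO wells and 100% = median of geldanamycin control wells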
PP5 primary = inhibitors of human protein phosphatase 5 (PP5) | 0.18% of 320,000 active | purified PP5c, OMFP substrate fluorescence | P53041 | inhibition, % at 6.7 µM | AID 1987;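 active means inhibition above the campaign's mean inhibition across all tested compounds plus 3 SD, cut at about 9.5% in these data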;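 further: 0% = DMSO only and 100% = 100 µM cantharidin control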
* hit, by the source's call; ? = inconclusive; . = no result shown. An excerpt weighted towards active compounds, which were near 5.4% of everything screened.

SMILES	PP1 inh	CSC inhib	ALR inh	Calb FLC	PP5 primary
COc1cc(CNc2ccc(CNc3ncn[nH]3)cc2)ccc1OCc1ccccc1	1.8	90.0*	-10.6	-5.0	2.4
Cc1ccc(NCCC(=O)c2cccs2)cc1	-8.0	0.7	98.6*	2.1	-0.4
CCOC(=O)Cc1nnc(NC(=O)c2ccco2)s1	1.7	3.8	4.4	-8.7	-1.8
Cc1c(O)c(CN(C)C)cc2c1oc(=O)c1ccccc12	0.9	19.2	96.6*	0.3	2.4
O=C(C1COc2ccccc2O1)N1CCN(c2ccc([N+](=O)[O-])cc2)CC1 (stereo not given)	.	-7.2	2.6	.	.
O=C1CC(c2ccc(O)c(O)c2)Oc2cc(O)cc(O)c21 (stereo not given)	15.5*	2.6	98.8*	-1.8	-0.3
COc1ccc(NC(=O)CN2CCN(c3nc(-c4cccc(OC)c4)cs3)CC2)cc1	0.1	1.8	98.9*	32.1	4.0
CCCCOc1ccc(S(=O)(=O)Nc2cc(OC)ccc2OC)cc1	6.5	15.1	-1.2	23.2	2.6
Cc1ccc(N2C(=O)C(CC(=O)Nc3cccc(F)c3)N(C3CC3)C2=O)cc1 (stereo not given)	-0.8	3.0	78.5*	-6.8	0.4
CC(C)OC(=O)c1c(-c2ccc(C(C)C)cc2)csc1NC(=O)C1CCCO1 (stereo not given)	-2.8	68.9	4.6	-4.8	2.0
CC(/C=C1\SC(=S)N(NC(=O)c2cccc(O)c2)C1=O)=C\c1ccccc1	1.7	21.6	-1.7	-23.4	2.9
COC(=O)c1ccc2nc(C)c(C)nc2c1	-2.6	-2.2	2.5	7.7	2.1
CC(C)N1C(=O)S/C(=C\c2ccc(-c3ccc(Cl)c(C(=O)O)c3)o2)C1=O	4.6	2.2	7.8	51.6	-0.7
O=C(Nc1nc(-c2ccccc2)cs1)Nc1ccc(F)cc1F	6.7	15.3	0.8	-5.9	-0.2
O=C1/C(=C/c2ccc(O)c(O)c2)Oc2cc(O)ccc21	-5.5	-13.3	98.4*	.	2.1
Cn1c(Cc2ccccc2)nnc1SCC(=O)Nc1cccc(S(=O)(=O)NC2=NCCCCC2)c1	1.8	-0.4	-7.5	-15.2	-3.5
CC(C)Cc1c(O)nc(SCC(=O)N2CCCCCC2)[nH]c1=O	9.9	0.5	97.4*	-4.8	-0.2
O=C(O)c1ccc(/C=C/C(=O)c2ccc3c(c2)OCCCO3)cc1	-1.6	29.1	97.2*	17.8	0.9
CCCCNC(=O)c1onc(CSc2cccc3ccccc23)c1C(=O)O	2.6	37.5	98.2*	-18.2	1.1
CC(=O)OC[C@]12CC[C@H]3[C@@](C)(CC[C@H]4C(C)(C)CCC[C@]34C)[C@@H]1C[C@H](C1=CC(=O)O[C@H]1OC(C)=O)O2	.	106.7*	6.6	.	.
Clc1nc(CN2CCCCC2)nc2sc3c(c12)CCCC3	7.2	-5.1	19.0	24.7	0.0
O=[N+]([O-])c1ccc(/C=N/Nc2nc(NCc3ccccc3)nc(N3CCOCC3)n2)cc1	-9.3	.	-2.8	17.4	-2.5
CC(C)(C)NC(=O)CSc1nc(Cc2ccccc2)nc2ccccc12	1.9	1.8	97.6*	8.6	6.0
CCOc1cc(CNc2ccc(N3CCN(C(C)=O)CC3)cc2)cc(Br)c1OC	5.8	-20.2	.	-9.7	2.2
CCCCn1nc(NS(=O)(=O)c2cccc3nonc23)c2cc3cccc(C)c3nc21	6.7	5.3	98.3*	1.3	-1.0
SMILES	PP1 inh	CSC inhib	ALR inh	Calb FLC	PP5 primary
O=C(Cn1cnc2sc(-c3ccccc3)cc2c1=O)NCCc1ccccc1	0.2	-0.5	26.9	1.5	-0.1
Cc1c(O)c(CN2CCCCC2)cc2c1oc(=O)c1ccccc12	-3.9	-2.0	17.9	5.6	2.3
COc1cc(/C=C2\CC(C(C)(C)C)C/C(=C\c3cc(OC)c(OC)c(OC)c3)C2=O)cc(OC)c1OC (stereo not given)	0.6	106.7*	8.2	3.6	3.0
CCOc1cc(/C=C2/SC(=S)NC2=O)ccc1OC(=O)c1ccco1	9.6	-8.5	97.9*	62.3	2.0
O=C(Cn1cnc2sc(-c3ccccc3)cc2c1=O)NCc1ccccc1	15.2*	.	.	1.8	5.3
CC(NC(=O)CCNC(=O)N1CCn2c1nc1ccccc12)c1ccccc1 (stereo not given)	-2.4	-7.3	96.8*	-1.6	1.4
CC(C)N(Cc1ccccc1)C(=O)CN1C(=O)c2ccccc2C1=O	-1.2	-4.9	.	0.3	-0.3
Cc1nc2ccccn2c1/C(O)=C1\C(=O)C(=O)N(CCCn2ccnc2)C1c1ccncc1 (stereo not given)	-4.3	-1.2	1.4	-14.6	0.7
O=C1CC(Nc2ccc(N3CCOCC3)cc2)C(=O)N1c1ccccc1 (stereo not given)	-0.4	-10.5	98.9*	-0.9	1.2
CS(=O)(=O)N1CCCC(C(=O)Nc2ccccc2Cl)C1 (stereo not given)	-2.8	-10.4	.	-0.7	-0.7
COc1cc(OC)cc(C(=O)NNc2nc3cc4c(cc3s2)OCO4)c1	-1.0	.	?	-7.2	3.4
CN1C(=O)NC(c2ccccc2)(C(F)(F)F)S/C1=C(/C#N)c1nnc(N2CCOCC2)n1-c1ccccc1 (stereo not given)	-0.4	0.3	7.7	33.9	2.7
O=C(CNC(=O)c1cccs1)NCC(=O)OCC(=O)c1ccc([N+](=O)[O-])cc1	-3.1	-9.1	95.9*	1.5	2.6
CCOC(=O)c1ccc(Oc2nc(NC(C)(C)C)nc(N(C)C)n2)cc1	-0.1	27.6	-4.9	90.6*	1.3
CCc1ccc(NC(=O)C2CCN(c3c(N4CCCC4)c(=O)c3=O)CC2)cc1	-8.1	-14.3	14.6	-1.9	2.9
CSc1nnc(N2C(=O)C(O)=C(C(=O)c3ccco3)C2c2ccccc2F)s1 (stereo not given)	0.7	6.6	22.0	-1.5	2.4
CCN(Cc1ccccc1)C(c1ccc(C(F)(F)F)cc1)c1nnnn1C(C)(C)C (stereo not given)	15.3*	24.2	-8.2	4.4	-0.1
Cc1ccc(S(=O)(=O)c2c(C)nn(C(C)(C)C)c2OC(=O)c2cccs2)cc1	2.2	84.2*	-2.6	10.7	2.9
CC(C)(C)OC(=O)CNC(=O)c1[nH]cnc1C(=O)N[C@@H](CCCCNC(=O)OC(C)(C)C)C(=O)OC(C)(C)C	6.5	-13.8	-21.2	7.9	7.9
CC1(C)CCc2cc(CN3CCN(c4ccccn4)CC3)ccc2O1	1.4	14.0	0.9	-20.5	0.7
Cc1ccc(SCCC(=O)NCc2ccco2)cc1	-1.9	-1.3	-6.9	-8.3	-0.7
O=C(O)CCc1ccc(-c2cccs2)n1CC1CCCO1 (stereo not given)	-2.9	5.6	98.8*	1.8	4.2
COCc1ccc(O)c2ncccc12	-4.6	25.9	-12.9	-1.4	0.8
Cc1cccc(-c2nc(CSCC(=O)NCc3cccs3)c(C)o2)c1	0.1	-17.5	98.2*	14.6	3.0
N#CCC(=O)N/N=C\c1ccc(OC/C=C/c2ccccc2)cc1	17.3*	-3.1	-10.9	-2.9	0.6
Cn1c(=O)c2c(nc(Cl)n2CCOc2ccccc2)n(C)c1=O	16.1*	-7.5	-0.1	-6.1	-1.3
Cc1ccccc1OCC(=O)Nc1cccc(C(=O)O)c1	.	.	.	-11.5	.
COc1cc(C(=O)Nc2c(C(=O)O)[nH]c3ccc(C)cc23)cc(OC)c1OC	.	-4.0	95.7*	-0.8	.
CC(=O)c1cccc(NC(=O)Nc2ccc(C(=O)N3CCOCC3)cc2)c1	-3.8	0.9	1.8	-7.2	1.8
